Hits are enriched below; roughly 2.6% of the tested compounds scored in any of these assays.
ABCB6 inh MLPCN: human ABCB6 transporter inhibition. Q9NP58. AID 602162. 360,000 tested, 0.19% active. K562-ABCB6 porphyrin accumulation, flow cytometry, 1 h; active compounds read low. fluorescence ratio to DMSO, % at 10 µM;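 active = fluorescence ratio to DMSO below 75%, the collection mean minus 3 SD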;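 note: signal is porphyrin accumulated inside mitochondria; 100% equals median channel fluorescence of DMSO control wells; lower ratio means ABCB6 inhibition with less porphyrin fluorescence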
AI-2 QS modul: Vibrio harveyi AI-2 quorum sensing modulation | AID 2094 | Vibrio harveyi JMH597 AI-2 luminescence/OD600 ratio, 9 h; active compounds read low; strain lacks LuxN and CqsS sensors; 0 = neutral-control median | 300,000 tested, 0.4% active | activity change, % at 7.5 µM; in the data active = activity change below about -75%, passing the limit was not always enough;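 note: luminescence divided by OD600 gain over 9 h not by final OD600 alone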
PABP polyA inh: blocks human PABP binding to poly(A) RNA; P11940; calls only at 35 µM; fluorescence polarization; 290,000 tested, 1% active;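 note: calls also rest on retests at 20 µM and on dose response follow-up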
MLLE-PAM2 inh: blocks PAM2 peptide binding to the PABP1 MLLE domain; P11940; GST-MLLE / FITC-PAM2 fluorescence polarization; inhibition, % at 20 µM; 360,000 tested, 0.36% active; AID 588489; in the data active = inhibition above about 35%, passing the limit was not always enough;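 note: plate controls were DMSO wells with GST-MLLE for no effect and wells lacking GST-MLLE protein for full effect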
eIF4H inh: inhibitors of RNA binding by human eIF4H | Q15056 | eIF4H fluorescence polarization binding assay | inhibition, % at 35 µM | 290,000 tested, 0.94% active;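 note: calls also rest on retests at 20 µM and on dose response follow-up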
PHOSPHO1 inh: PHOSPHO1 (human) inhibition; recombinant PHOSPHO1, absorbance phosphatase assay; 290,000 tested, 1.1% active; inhibition, % at 13.3 µM; in the data active = inhibition above about 60%
Target sequence (Q8TCT1 whole entry, looked up): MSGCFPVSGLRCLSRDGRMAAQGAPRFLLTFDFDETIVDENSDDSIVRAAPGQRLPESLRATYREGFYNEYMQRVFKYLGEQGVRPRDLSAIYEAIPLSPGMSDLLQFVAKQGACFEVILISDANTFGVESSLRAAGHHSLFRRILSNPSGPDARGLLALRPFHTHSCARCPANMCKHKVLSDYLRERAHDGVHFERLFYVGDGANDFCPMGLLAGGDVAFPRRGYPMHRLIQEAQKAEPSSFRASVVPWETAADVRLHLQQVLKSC
An asterisk follows results filed as active. Unless noted, the rule behind the calls is not given here.

How did CCc1nnc(SCC(=O)Nc2ccc(N3CCOCC3)cc2)o1 do in these assays?
ABCB6 inh MLPCN: 98; AI-2 QS modul: -6; PABP polyA inh: inactive; MLLE-PAM2 inh: -6; eIF4H inh: -6; PHOSPHO1 inh: 28

Results for CCc1nc2ccc(C(=O)NCCN3CCNC3=O)cn2c1N(CCC(C)C)CCN(C)C ?
ABCB6 inh MLPCN: 95; MLLE-PAM2 inh: 16

What do the screens show for `COc1cc2cc(CN(Cc3nnnn3Cc3ccco3)C3CCCCC3)c(=O)[nH]c2cc1OC`?
ABCB6 inh MLPCN: 112; AI-2 QS modul: 1; PABP polyA inh: active; MLLE-PAM2 inh: 13; eIF4H inh: 61*; PHOSPHO1 inh: 30

What do the screens show for `O=C(NCc1ccncc1)[C@@H]1CCCN1C(=O)[C@H]1CCCN1C(=O)c1cccc2ccccc12`?
ABCB6 inh MLPCN: 97

What do the screens show for `O=C(CCC(=O)c1ccc(F)cc1)Nc1cc(Cl)cc(Cl)c1`?
ABCB6 inh MLPCN: 97; AI-2 QS modul: -79*; PABP polyA inh: inactive; MLLE-PAM2 inh: 1; eIF4H inh: -3; PHOSPHO1 inh: 23

How did COc1ccc(OC)c(-n2c(-c3ccccc3)n[nH]c2=S)c1 do in these assays?
ABCB6 inh MLPCN: 100; AI-2 QS modul: 5; PABP polyA inh: inactive; MLLE-PAM2 inh: -9; eIF4H inh: -2; PHOSPHO1 inh: 102*

Results for S=c1[nH]nc(-c2cccs2)n1/N=C/c1cn(-c2ccccc2)nc1-c1ccccc1 ?
ABCB6 inh MLPCN: 103; AI-2 QS modul: 15; PABP polyA inh: inactive; MLLE-PAM2 inh: -121; eIF4H inh: 9; PHOSPHO1 inh: -84

How did COC(=O)C(NC(=O)c1ccccc1)=C1CCCCC1 do in these assays?
ABCB6 inh MLPCN: 74*; AI-2 QS modul: 7; PABP polyA inh: inactive; MLLE-PAM2 inh: -1; eIF4H inh: -4; PHOSPHO1 inh: 18

What do the screens show for `NC(=O)N(CCC(=O)O)c1ccccc1`?
ABCB6 inh MLPCN: 107; AI-2 QS modul: 11; PABP polyA inh: active; MLLE-PAM2 inh: 4; eIF4H inh: 63*; PHOSPHO1 inh: 3

Results for CCc1nc2ccc(C(=O)N3CCN(C(=O)c4ccco4)CC3)cn2c1N(CC)Cc1cccc(Br)c1 ?
ABCB6 inh MLPCN: 99; MLLE-PAM2 inh: 14

How did CC(C)C[C@H]1CN(CCCC[C@@H]2CNC(=O)C(=O)N2CCc2ccccc2)C(=O)C(=O)N1CCc1ccccc1 do in these assays?
ABCB6 inh MLPCN: 94

What do the screens show for `CCCn1c(SCC(=O)c2cc(C)c(C)cc2C)n[nH]c1=O`?
ABCB6 inh MLPCN: 105; AI-2 QS modul: -4; PABP polyA inh: inactive; MLLE-PAM2 inh: -45; eIF4H inh: 5; PHOSPHO1 inh: 97*

How did CC[n+]1c(/C=C/Nc2ccccc2)oc2ccc(OC)cc21 do in these assays?
ABCB6 inh MLPCN: 396; AI-2 QS modul: 12; PABP polyA inh: inconclusive; MLLE-PAM2 inh: -60; eIF4H inh: inconclusive; PHOSPHO1 inh: 28

How did Cc1cc(Cl)n2c(nc3cc(F)c(F)cc32)c1C#N do in these assays?
ABCB6 inh MLPCN: 102; AI-2 QS modul: -96*; PABP polyA inh: inactive; MLLE-PAM2 inh: -40; eIF4H inh: 2; PHOSPHO1 inh: -13

Results for CC(C)C(=O)N1CCCC1(C)C(=O)NCc1ccc(Cl)cc1 (centres undefined) ?
ABCB6 inh MLPCN: 97; MLLE-PAM2 inh: 4

What do the screens show for `Cc1c(CCC(=O)O)c(=O)oc2c(C)c3occ(-c4ccc(Br)cc4)c3cc12`?
ABCB6 inh MLPCN: 92; AI-2 QS modul: 52; PABP polyA inh: active; MLLE-PAM2 inh: -14; eIF4H inh: 72*; PHOSPHO1 inh: -2

What do the screens show for `O=C1C2CC=C(Cl)CC2C(=O)N1CCCCCCN1C(=O)C2CC=C(Cl)CC2C1=O` (centres undefined)?
ABCB6 inh MLPCN: 102; AI-2 QS modul: 14; PABP polyA inh: active; MLLE-PAM2 inh: 16; eIF4H inh: 99*; PHOSPHO1 inh: 9

Results for CCOc1ccc(CCN2C(=O)C(=O)N([C@@H](CC(C)C)CN3CCC[C@H]3CN3C(=O)C(=O)NC[C@@H]3CC(C)C)C[C@@H]2Cc2ccc(O)cc2)cc1 ?
ABCB6 inh MLPCN: 98

How did CCOC(=O)[C@]12CCCC=C1N(Cc1ccc(Cl)cc1Cl)C(=O)[C@H](CC(=O)NCCC(C)C)C2 do in these assays?
ABCB6 inh MLPCN: 92

Results for CC(C)(C)NC(=O)C1(C)CCC(=O)N1CCCn1ccnc1 (centres undefined) ?
ABCB6 inh MLPCN: 100; MLLE-PAM2 inh: 2

How did O=C(CCNC(=O)c1ccco1)Nc1nc2ccccc2s1 do in these assays?
ABCB6 inh MLPCN: 97; MLLE-PAM2 inh: -28

Results for COc1ccc(CNC(=O)C(=O)c2cn(CC(=O)N3CCCC3)c3ccccc23)cc1 ?
ABCB6 inh MLPCN: 101; AI-2 QS modul: 5; PABP polyA inh: inactive; MLLE-PAM2 inh: -1; eIF4H inh: 1; PHOSPHO1 inh: 24

How did Cc1ccc(CSC2=Nc3ccccc3C3=NC(CC(=O)NCc4ccco4)C(=O)N23)cc1 (centres undefined) do in these assays?
ABCB6 inh MLPCN: 97; AI-2 QS modul: -52; PABP polyA inh: active; MLLE-PAM2 inh: -8; eIF4H inh: 51*; PHOSPHO1 inh: 2

What do the screens show for `COc1cc(C)ccc1S(=O)(=O)NC(=O)C1(C)CCN1C(=O)COc1ccc(Cl)cc1` (centres undefined)?
ABCB6 inh MLPCN: 92; MLLE-PAM2 inh: 0

Results for O=c1c2ccccc2sn1-c1ccccc1 ?
ABCB6 inh MLPCN: 108; AI-2 QS modul: 28; PABP polyA inh: inactive; MLLE-PAM2 inh: 46*; eIF4H inh: -4; PHOSPHO1 inh: -48

Results for COCc1cc(Sc2ccc(OC)cc2)nc(-c2ccccc2)n1 ?
ABCB6 inh MLPCN: 98; AI-2 QS modul: 1; PABP polyA inh: inactive; MLLE-PAM2 inh: -2; eIF4H inh: active; PHOSPHO1 inh: 24

Results for Cc1cc(O)c(/C=N/Nc2cccc(Cl)c2)c(=O)o1 ?
ABCB6 inh MLPCN: 119; AI-2 QS modul: 21; PABP polyA inh: inactive; MLLE-PAM2 inh: -7; eIF4H inh: 0; PHOSPHO1 inh: 101*

What do the screens show for `CCC(Oc1ccccc1)C(=O)O/N=C(\N)c1ccc(OC)c(OC)c1` (centres undefined)?
ABCB6 inh MLPCN: 97; AI-2 QS modul: 12; PABP polyA inh: active; MLLE-PAM2 inh: -3; eIF4H inh: active; PHOSPHO1 inh: 1

How did CCCCCSc1nnc(-c2cc(Br)ccc2N)c(=O)[nH]1 do in these assays?
ABCB6 inh MLPCN: 101; AI-2 QS modul: 4; PABP polyA inh: inactive; MLLE-PAM2 inh: -14; eIF4H inh: -7; PHOSPHO1 inh: 95*

Compound activity (PubChem)
